103 molecules from ChEMBL document CHEMBL4513216, “Probing the Open Global Health Chemical Diversity Library for Multistage-Active Starting Points for Next-Generation Antimalarials” (ACS Infect Dis, 2020) can be followed below.

Out of some 65,000 compounds screened, about 2,100 (3.2%) showed an effect of 50% or more. The median lay at about -52%. Many of the other results were omitted from the sample, so strong results are more common in it than they were.

The subject of the assay is Plasmodium falciparum. The assay is described as follows: Screen against P. falciparum Asexual Blood Stage (ABS), at 5uM. Format: functional, Dd2. To be noted: tested at 5 uM.
Consider `Clc1ccc(C(CNCc2ccncc2)n2cccn2)cc1` (stereo not drawn), for which the INHIBITION is -50.1%.
As for `Cc1cc(NC(=O)CN2CCCC2c2noc(C)n2)n(C(C)(C)C)n1` (stereo not drawn), the INHIBITION is -108%.
As to `Oc1ccc(Cl)cc1CNCc1ccccc1C(F)(F)F`, the INHIBITION is reported as 64.5%.
For `COC(=O)CNCC1(O)CCCN(Cc2cccc(F)c2F)C1=O` (stereo not drawn) the value was -51%; for `Cc1cc(C2CCCN2CCC(=O)N2CCc3sccc3C2)no1` (stereo not drawn), -1.53%; for `CC(C)(C)c1nc(CN(CCC2CCCCC2)CC(N)=O)no1`, -85.5%.
With `Cc1noc(C)c1CNC1CCN(c2ccccc2OC(F)F)C1` (stereo not drawn), the INHIBITION was determined as 63.7%.
For `COc1cccc(OCCNCc2c(C)nn(C)c2N(C)C)c1` the value was -31.9%.
`COCCOc1ccc(CNc2nc3ccccc3nc2N)cn1`: the INHIBITION is recorded as -49.5%.
Consider `O=C1CNc2ncnc(N3CCN(c4ccccc4F)CC3)c2N1`, for which the INHIBITION is -21.3%.
For `Cc1ccc(-c2noc(CN3CCC(N4CCNC4=O)CC3)n2)cc1`, the INHIBITION is recorded as -63.1%.
Consider `O=C(Cc1ccncc1)N1C[C@H]2CC[C@@H](C1)N(Cc1ccccc1)C2=O`, for which the INHIBITION came out at -99.2%.
With `CC1CCCN1C1CCN(C(=O)c2cccc(-c3ccoc3)c2)CC1` (stereo not drawn), the INHIBITION was found to be 53.6%.
For `CCn1cc(CNCCNc2ncc(Cl)cc2Cl)cn1` the value was 66.6%; for `NC(=O)C1CCN(c2nc3nccc(-c4ccccc4)c3c(=O)[nH]2)CC1`, -99.6%.
For `CC(C)(C)OC(=O)NC1CCCN(Cc2cccc(O)c2)C1` (stereo not drawn), the INHIBITION turned out to be 51.7%.
The result for `CN(C)CCN1CCC(CNCc2c[nH]nc2C(C)(C)C)CC1` reads -15.5%; that for `COc1cc(CN2CCCC2)ccc1Oc1ccc2c(c1)CC(CN)O2` (stereo not drawn), 59.8%.
For `Cc1cc(N2CCC(N(C)C(=O)c3ccc(C#N)cc3)CC2)nc(C)n1` the value was -6.47%; for `Cc1ccc(OCc2occc2C(=O)O)cc1`, -66.2%.
The result for `COC(=O)CCN1CCCC1c1cccc2c1OCCO2` (stereo not drawn) reads -42.1%.
In the case of `CN(C)S(=O)(=O)N1C[C@H]2CC[C@@H](C1)N(CCC(=O)NCc1ccco1)C2`, the INHIBITION came to -109%.
For the molecule `Cc1cccc(NC2CCN(C(=O)Nc3ccc(F)c(F)c3)CC2)n1`, the INHIBITION is -20.3%.
Regarding `CN(C(=O)Cc1ccccc1F)C1CCN(c2ccccn2)CC1`, the INHIBITION was -73.8%.
The result for `Cc1csc(CCCNC(C)CC(=O)Nc2ccc(F)cc2)n1` (stereo not drawn) reads 50.5%; that for `O=c1[nH]c(NC2CCCC2)nc2nccc(-c3ccsc3)c12`, 68.5%.
The result for `COc1ccc(OCCNCc2c(C)nn(C)c2N(C)C)cc1` reads -64.9%.
For `CCOc1ccc(N(C)Cc2nc(C)c(C)o2)cc1` the value was 43.9%.
`COc1ccccc1COCC(O)CN(C)Cc1cccc(Cl)c1` (stereo not drawn): the INHIBITION was -93.4%.
For `CCc1nc(CN2CCCC(NCc3cccc(C(N)=O)c3)C2)no1` (stereo not drawn) the value was -86.3%; for `CC(NC1(CNS(C)(=O)=O)CCCC1)c1ccccc1` (stereo not drawn), 68.9%.
As to `COc1ccc(CN2CCC3(CCN(c4cccnc4)C3=O)C2)cc1` (stereo not drawn), the INHIBITION is given as -23.2%.
The result for `Cc1cnc2n(c1=O)C(CC(=O)NCc1ccc(Cl)cc1)CS2` (stereo not drawn) reads -30.4%.
With `CCCc1noc(CCCC(=O)N2CCCC2c2cnn(C)c2)n1` (stereo not drawn), the INHIBITION was -37%.
Consider `Cc1cnn(CCNCC(O)COc2ccc(Cl)cc2Cl)c1` (stereo not drawn), for which the INHIBITION worked out at 20.2%.
For `Cc1cccc2c1OCCC2NCc1c(C)nn(C)c1N(C)C` (stereo not drawn) the value was 0.635%; for `Cc1cnn(CC(C)NCc2c(C)nn(Cc3ccccc3)c2C)c1` (stereo not drawn), 50.7%.
The result for `Cc1cc(C(=O)N2CCCC(N3CCCCCC3)C2)nn1C(C)(C)C` (stereo not drawn) reads 55.5%; that for `Cc1nc(N2CCCC2)nc2c1CN(C(C)C)CC2`, -36.3%; that for `CN(C)CCOCC1CN(CCN(C)C)Cc2ccnn2C1` (stereo not drawn), -8.37%.
For `CCS(=O)(=O)N1CCc2nc(N3CCCC3)nc(N(C)C)c2CC1` the value was -19.4%; for `CC(O)(CN1CCN(CCO)CC1)c1cccc(C(F)(F)F)c1` (stereo not drawn), 45.7%.
For `O=C(NC1CC1)[C@@H]1CCO[C@@H]2CCN(CC3CCC3)C[C@@H]21`, the INHIBITION came to -89.4%.
`CN1CCC2(Cc3ccccc3CN(C(=O)CCN)C2)C1` (stereo not drawn): the INHIBITION came out at -100%.
The result for `Cc1nc(C(=O)NCCS(=O)(=O)N2CCCC2)cs1` reads -31.8%.
The result for `CC(=O)N1CCN(C(=O)Nc2ccccc2)CC2(CC(=O)N(C)C2)C1` (stereo not drawn) reads 13.6%; that for `Cc1nc(CNCC(C)c2nc3ccccc3o2)cs1` (stereo not drawn), -109%.
For `COc1ccc(-c2csc3c2c(N)nc(=O)n3CC(N)=O)cc1` the value was -61.4%; for `Fc1cccc(N2CCCC3(CN(Cc4ccncc4)CCO3)C2)c1` (stereo not drawn), 38.4%; for `CN1CCC(Oc2ccc(-n3ccnc3-c3ccncc3)cc2)CC1`, -17%.
For `Cc1nc(CN(C)C2CCN(Cc3ccc4ccccc4n3)C2)no1` (stereo not drawn), the INHIBITION is recorded as -24.6%.
As to `CCO[C@H]1CC[C@H]2[C@H]1OCCN2C(=O)c1nn(C)c2ccccc12`, the INHIBITION is reported as -77.6%.
Consider `NC(=O)NCCC(=O)NCc1cccnc1N1CCc2ccccc2C1`, for which the INHIBITION was -73%.
Take `Cc1nn(C)c(C)c1CNCc1cccnc1N1CCOCC1`: the INHIBITION is -43.9%.
Consider `COc1cc(C)sc1C(=O)NCCC(=O)N(C)Cc1ccccc1`, for which the INHIBITION is recorded as 59.3%.
In the case of `O=C(NC1CCN(CC2CC2)C1)N1CCC(OC2CCCCC2)CC1` (stereo not drawn), the INHIBITION was 55%.
For `CC1=C[C@@H](CC#N)[C@H](C(C)C)C[C@H]1CC(=O)N1CCN(CCO)CC1` the value was 40%.
With `Cc1oc(-c2ccco2)nc1CN1CCCC(Cn2cncn2)C1` (stereo not drawn), the INHIBITION is reported as 56.4%.
For `COC1CCN(CCNC(=O)NC(C)c2cccc(Cl)c2)CC1` (stereo not drawn) the value was 23.9%; for `COc1ccc(CN2C[C@@H]3OCCN(C)[C@@H]3C2)cc1`, -42.1%; for `CS(=O)(=O)N1CCN(C(=O)CCn2cccn2)CC1`, -7.11%.
The result for `CCOCC1CN(C(=O)c2cccn2C)Cc2cnn(CC3CC3)c21` (stereo not drawn) reads 57.8%.
`CCc1noc(C)c1C(=O)N1CCCCC1Cn1cc(C)cn1` (stereo not drawn): the INHIBITION is listed as -104%.
The result for `Cc1nc(CNC(=O)Nc2cc(F)ccc2N2CCN(C)CC2)no1` reads -28.8%; that for `COCC1CN(C(=O)COc2ccccc2)Cc2ncn(C)c21` (stereo not drawn), -14.4%.
The result for `CS(=O)(=O)N1Cc2ccnn2CC(C(=O)NCc2cccnc2)C1` (stereo not drawn) reads -95.4%; that for `CCOCC(=O)NCC1CCN(Cc2ccsc2)CC1`, -90.6%; that for `CN(Cc1ccoc1)C(=O)C1(Oc2ccc(Cl)cc2)CCNCC1`, 66.9%.
For `Cc1ccc(CNC(=O)c2ccc(=O)n(C)n2)c(OCC2CC2)c1` the value was -124%.
With `CCc1nnc(Nc2cccc(C3CCN(c4cnccn4)CC3)n2)s1`, the INHIBITION turned out to be 55.5%.
The result for `CCCn1ccnc1CN1CCC(O)(CN2CCCCC2)C1` (stereo not drawn) reads 18.6%; that for `CC(C)Nc1nc(N2CCCC2)nc2c1CN(c1ncc(F)cn1)CC2`, 23.3%.
For `Cn1ccnc1CN1CCC2(CC1)CN(c1ccccn1)CCO2` the value was -254%; for `Cn1nccc1C(=O)N1CC[C@]2(C[C@H](OCc3ccccn3)CO2)C1`, -58%.
Consider `COc1cc(C)ccc1OCC(=O)Nc1ccnc(OCCN(C)C)c1`, for which the INHIBITION is -18.6%.
The result for `CCc1nnc(NC(=O)c2ccc(C3CCCN3CC(C)C)s2)s1` (stereo not drawn) reads -54.1%.
For the molecule `COc1c(CNC2CCCOc3ccc(F)cc32)c(C(C)C)nn1C` (stereo not drawn), the INHIBITION is given as 38.8%.
For `N[C@@H]1c2ccccc2C2(CCN(c3cc(C(F)(F)F)ccn3)CC2)[C@H]1O` the value was -15.6%; for `Cc1nc(NC2(CN3CCCCC3)CCCCC2)c2cnn(C)c2n1`, 56%; for `CC(C)c1nnc(CN2CCc3ccc(S(N)(=O)=O)cc32)o1`, -105%.
The result for `CCOc1cc(CN(C)CCC(=O)OC)ccc1OC(F)F` reads -133%.
The result for `Cc1cc(CN2C[C@@H](C)[C@@]3(CCN(C)C3=O)C2)oc1C` reads -1.06%; that for `C=C(C)COc1cccc(C(=O)NC(C)c2nnn[nH]2)c1` (stereo not drawn), -109%; that for `CN1CCc2c1nc1c(c2N)CCC1`, -64.6%.
On to `CC(C)CCN1CCc2[nH]nc(C(=O)N3CC=CC3)c2C1`, for which the INHIBITION is given as -95.1%.
The result for `O=C(CCC(F)(F)F)N1CCCC2(CCC(=O)N(CC3CC3)C2)C1` (stereo not drawn) reads -7.69%; that for `CCC(CO)N(Cc1ccc(C(=O)O)cc1)Cc1ccsc1` (stereo not drawn), -74.7%.
The result for `COc1c(CNC2CCN(c3ccccn3)CC2)c(C(C)C)nn1C` reads 1.28%; that for `O=c1oc(-c2cccs2)nn1CC(O)c1ccc2c(c1)CCC2` (stereo not drawn), -20%.
Consider `CN(C)C(=O)c1cn[nH]c1C1(C)CCCN(Cc2ccccn2)C1` (stereo not drawn), for which the INHIBITION was -73.2%.
As for `Cc1csc2c(N3CCC(NCCc4ccnn4C)CC3)ncnc12`, the INHIBITION is -18.8%.
For `C[C@@H]1CCC[C@H](C)N1CC(=O)N1CCc2[nH]c(-c3ccccc3)nc2C1` the value was -64.1%; for `CN(C(=O)CSc1ncc[nH]1)C1CC1`, -11.8%; for `Cc1ccc(CN2Cc3nccn3CC(Cn3cccn3)C2)s1` (stereo not drawn), -26.9%.
Consider `c1ncn(CC2CCCN(Cc3cn4ccsc4n3)C2)n1` (stereo not drawn), for which the INHIBITION was -48.4%.
The result for `CCO[C@H]1CO[C@@]2(CCCN(Cc3scnc3C)C2)C1` reads -22.6%; that for `Cc1ccc(CN2CC3(CCN(C(=O)c4cscn4)C3)C2)o1`, -13.6%; that for `COc1ccc(C[C@H]2CNCC[C@H]2OC)cc1`, 58%.
As to `Cc1ccc(C(C(=O)NCCc2nc(C)cc(C)n2)N(C)C)cc1` (stereo not drawn), the INHIBITION is recorded as -102%.
Consider `CS(=O)(=O)CCC(=O)Nc1nccn1Cc1ccccc1Cl`, for which the INHIBITION is reported as -70.9%.
As for `Cc1cc(-c2nccs2)nc(C2CCN(Cc3ccncc3)CC2)n1`, the INHIBITION was -25.9%.
For the molecule `CC(NCc1ccc(F)cc1)c1ccc(S(C)(=O)=O)cc1` (stereo not drawn), the INHIBITION was -28.9%.
The result for `CCc1nc(C2CCCN2CCCc2nc3ccccc3o2)no1` (stereo not drawn) reads -157%.
